Experimental data as given in PMC4336329 (PLoS ONE, 2015).
Out of some 310,000 compounds screened, about 14,000 (4.5%) showed an effect of 50% or more. Effects have a minus sign here. The sample holds strong results, similar compounds and a random draw of the others, so the mix is not that of the screen.

Target: human ether-à-go-go-related gene (hERG) potassium channel (human, UniProt Q12809)
Assay: primary screen, population patch clamp on CHO cells stably expressing hERG; higher = less effect of the substance
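Further: peak tail current of the secondary pulse compared with the same well before compound.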

Chain of human ether-à-go-go-related gene (hERG) potassium channel (Q12809 whole entry, looked up): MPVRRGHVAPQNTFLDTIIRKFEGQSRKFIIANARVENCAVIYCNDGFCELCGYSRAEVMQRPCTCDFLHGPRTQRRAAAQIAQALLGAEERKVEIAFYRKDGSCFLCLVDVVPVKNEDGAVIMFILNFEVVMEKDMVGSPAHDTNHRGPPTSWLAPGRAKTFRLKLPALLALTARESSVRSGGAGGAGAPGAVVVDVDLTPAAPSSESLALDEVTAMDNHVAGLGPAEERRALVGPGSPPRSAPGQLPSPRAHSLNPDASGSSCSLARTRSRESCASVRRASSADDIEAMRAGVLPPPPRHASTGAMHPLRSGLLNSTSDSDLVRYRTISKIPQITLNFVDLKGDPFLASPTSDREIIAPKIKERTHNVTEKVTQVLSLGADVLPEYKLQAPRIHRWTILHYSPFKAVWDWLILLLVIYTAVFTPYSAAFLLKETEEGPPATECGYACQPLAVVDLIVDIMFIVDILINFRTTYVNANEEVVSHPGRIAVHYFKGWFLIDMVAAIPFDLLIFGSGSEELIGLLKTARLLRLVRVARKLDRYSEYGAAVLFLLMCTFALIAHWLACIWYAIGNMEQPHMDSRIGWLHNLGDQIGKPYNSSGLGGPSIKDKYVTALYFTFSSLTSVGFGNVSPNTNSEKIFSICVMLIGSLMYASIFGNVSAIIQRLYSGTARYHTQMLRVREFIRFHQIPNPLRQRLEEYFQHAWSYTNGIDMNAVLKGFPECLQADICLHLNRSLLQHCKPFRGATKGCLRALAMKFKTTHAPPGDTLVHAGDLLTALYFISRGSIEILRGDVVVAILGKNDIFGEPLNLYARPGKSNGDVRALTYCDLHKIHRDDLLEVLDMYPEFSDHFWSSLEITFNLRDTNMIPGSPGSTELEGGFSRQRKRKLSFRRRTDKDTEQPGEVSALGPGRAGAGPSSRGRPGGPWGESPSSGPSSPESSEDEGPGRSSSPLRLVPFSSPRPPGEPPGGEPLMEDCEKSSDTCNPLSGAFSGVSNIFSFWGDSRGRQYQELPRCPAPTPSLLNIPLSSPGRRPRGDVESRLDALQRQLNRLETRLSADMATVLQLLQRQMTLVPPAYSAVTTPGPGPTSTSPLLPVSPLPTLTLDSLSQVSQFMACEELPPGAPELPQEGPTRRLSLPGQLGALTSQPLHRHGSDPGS

Row | SMILES | hERG current change (%, negative = inhibition) at 10uM
1 | Cc1ccc(CC(CC(=O)Nc2cccc(C(F)(F)F)c2)C(=O)O)cc1 (stereo not drawn) | 18%
2 | C/C=C/c1ccc(OCC(=O)Nc2cc(S(=O)(=O)N3CCOCC3)ccc2N2CCCC2)c(OC)c1 | 3.81%
3 | COC(=O)c1[nH]c2ccccc2c1NC(=O)CN1CCN(C(=O)c2ccco2)CC1 | -32.8%
4 | COc1ccc(-c2cc(=Nc3ccc(C(=O)O)cc3)c3cc(C)ccc3o2)cc1 | 12.7%
5 | CCCN1C2=NCCN2c2cc(C)c(C)cc21.Cl | -30.7%
6 | CN(C)CCNC(=O)C1CC(=O)N(c2ccc(F)c(Cl)c2)C1 (stereo not drawn) | -11.2%
7 | Cc1c(C(=O)N(C)C)c2ccc(Cl)cc2n1O | 15.6%
8 | Cn1ncc2c(Nc3ccc(Cl)c(Cl)c3)ncnc21 | 14.5%
9 | CN1CCN(CCC(C#N)(c2ccccc2)c2ccccc2)CC1.Cl | -62.9%
10 | COc1ccc(OC)c(CNC(=O)C2CCCN(c3ncnc4c3nc3n4CCCCC3)C2)c1 (stereo not drawn) | -59%
11 | CCC(=O)NCCc1nc2ccccc2[nH]1 | 1.08%
12 | COc1cccc(C(=O)C2CCCN(Cc3cccc(OCCO)c3)C2)c1 (stereo not drawn) | -48.7%
13 | Cc1ccc(SCC(=O)Nc2ccc(F)cc2[N+](=O)[O-])cc1C | 11.7%
14 | CC(C)c1ccccc1OCC(=O)N1CCCCCCC1 | 13%
15 | Cc1c(Nc2nc(C(F)(F)F)nc3ccccc23)c(=O)n(-c2ccccc2)n1C | -1.37%
16 | Cc1ccc(NS(=O)(=O)c2cccc(C(=O)NCC3(N(C)C)CCCCC3)c2)cc1 | -22.4%
17 | CCOC(=O)C1=C(C)NC(SC)=C(C#N)C1CC(C)C (stereo not drawn) | -12.3%
18 | O=C(c1cc(COc2ccccc2)on1)N1CCCC(OCc2cccnc2)C1 (stereo not drawn) | -16.6%
19 | CCc1ccc(CN(C)CCc2ccccn2)cc1 | -62.6%
20 | Cc1ccc(NC(=O)CSc2nc(=O)n(Cc3ccncc3)c3c2CCC3)c(C)c1 | -26.1%
21 | O=C1c2ccccc2S(=O)(=O)c2cc(C(=O)N3CCC(O)CC3)ccc21 | 6.7%
22 | CN(C(=O)/C=C/c1ccccc1)C1CCS(=O)(=O)C1 (stereo not drawn) | -0.518%
23 | CCC(NC(=O)C1CCC1)c1ccccc1 (stereo not drawn) | 12.6%
24 | CCOC(=O)N1CCN(CC(O)COc2cc(C)cc(C)c2)CC1.Cl (stereo not drawn) | -12.7%

Row | SMILES | hERG current change (%, negative = inhibition) at 10uM
25 | O=C(CN1CCN(S(=O)(=O)c2ccc(Cl)s2)CC1)N1CCOCC1 | 14.4%
26 | COC(=O)c1ccc(CSc2nc(C)nc3c2c(=O)n(C)c(=O)n3C)o1 | 14.7%
27 | COc1cccc(C(=O)N/N=C(/c2ccccc2)c2ccccn2)c1 | 6.88%
28 | C=CCn1c(SCC(=O)NCc2ccco2)nc2sc(C)c(C)c2c1=O | 3.62%
29 | Oc1ccccc1CNc1nccs1 | 21.3%
30 | Cc1ccc(C)c(-n2cc(CNCCc3cnccn3)c(-c3ccccc3)n2)c1 | -67.1%
31 | O=C(CC1C(=O)NCCN1Cc1c(F)cccc1Cl)NCCCn1cccn1 (stereo not drawn) | 10.8%
32 | CS(=O)(=O)N1CCN(C(=O)c2cc(-c3ccncc3)nc3ccc(Cl)cc23)CC1 | -12.8%
33 | Cc1ccc(SC(C)C(=O)NCc2cccnc2)cc1 (stereo not drawn) | 5.44%
34 | COc1ccccc1-n1cnc2c(c1=O)c1nc3ccccc3nc1n2-c1ccc(C)cc1 | -19.7%
35 | CN1CCN(c2nc3ccccc3nc2C(C#N)C(=O)OC2CCCCC2)CC1 (stereo not drawn) | -79.5%
36 | CC1CCN(CCCNC(=O)C2CCCN(c3ncnc4c3nc3n4CCCCC3)C2)CC1 (stereo not drawn) | -3.75%
37 | CCOC(=O)[C@@H]1[C@H]2COc3ccccc3[C@@H]2N2C(=O)N(c3ccccc3)C(=O)[C@@]12C | 11.4%
38 | Cc1cccc(CCNCc2cc3cccc(C)c3[nH]c2=O)c1 | -64.1%
39 | COc1cc(C(=O)NC(C)c2ccc3ccccc3c2)cc(Cl)c1O (stereo not drawn) | 4.57%
40 | CC(C)c1ccc(NC(=O)C2C3C=CC4(O3)C2C(=O)N(CCN2CCOCC2)C4C(=O)NC2CCCCC2)cc1 (stereo not drawn) | 15.3%
41 | COc1ccc(C)cc1NC(=O)CSc1nnc(COc2ccccc2)n1Cc1ccco1 | -9.46%
42 | CCC(C)NC(=O)N[C@@H](Cc1ccccc1)C(=O)O (stereo partly drawn) | -1.98%
43 | CCOC(=O)N1CCN(C(=O)c2cc3c(-c4cccc(OC)c4)nn(C)c3s2)CC1 | -35.6%
44 | CCC(CC)NC(=O)c1cc(S(=O)(=O)N2CCCCC2)ccc1N1CCOCC1 | -20.3%
45 | CC(=O)c1cccc(CN2CCC(C(=O)Nc3cccc(-c4ccn[nH]4)c3)CC2)c1 | -3.45%
46 | COc1cc(Cl)c(CN2CCCC(CO)(Cc3ccccc3)C2)cc1OC (stereo not drawn) | -55.2%
47 | CCn1c(SCC(=O)N(Cc2ccccc2)C2CCS(=O)(=O)C2)nc2ccccc2c1=O (stereo not drawn) | -61%
48 | CCN(CC)CCN1C(=O)c2ccccc2NC1c1ccccc1F (stereo not drawn) | -46.3%

Row | SMILES | hERG current change (%, negative = inhibition) at 10uM
49 | O=C(Nc1ccccn1)C1(c2cccs2)CCOCC1 | 8.48%
50 | COc1ccc(-c2cc(C(=O)OCC(=O)N3CCCC3)c3ccccc3n2)cc1 | -19.1%
51 | CCc1ccc(-c2cn(-c3nc(C)cc(C)n3)c(=N)o2)cc1 | -71.8%
52 | COc1ccc(CNc2oc(C)nc2C#N)cc1 | -1.09%
53 | CCOc1ccccc1/C=N/NC(=O)Cc1csc(Nc2cccc(C(F)(F)F)c2)n1 | 4.05%
54 | Cc1ccc(/C=C/C(=O)Nc2cc(S(=O)(=O)N3CCOCC3)ccc2N2CCOCC2)cc1 | -43.2%
55 | Cc1ccc(S(=O)(=O)/N=C2\C=C(Nc3cccc(C(=O)O)c3)C(=O)c3ccccc32)c(C)c1 | 27.9%
56 | CCOC(=O)c1c(CN2CCOCC2)n(-c2ccccc2)c2cc(Br)c(O)c(CN(C)C)c12 | -42.3%
57 | O=C(CNC(=O)c1ccccc1)NCC(=O)OCc1ccc(Cl)cc1 | -29.3%
58 | CC(C)CCn1nnnc1CN1CCN(C(=O)c2ccco2)CC1.Cl | 16.8%
59 | COc1ccc(C2SCC(=O)N2C)cc1 (stereo not drawn) | 1.55%
60 | CN(CC(=O)Nc1ccc(OC(F)(F)F)cc1)C1CCCCC1.Cl | -61.6%
61 | COc1ccc(NC(=O)c2ccccc2C)cc1 | 14.9%
62 | COc1ccc(CN2CCN(c3cccc(C)c3C)CC2)cc1OC | -72%
63 | CCOCCCNC(=O)c1cc2c(s1)-c1ccccc1SC2 | -5.28%
64 | Cc1ccc(NC(=O)CN(C)C(=O)C(Sc2ccccc2)c2ccccc2)cc1 (stereo not drawn) | 2.05%
65 | CCn1c(SCC(=O)Nc2cc(C)on2)nc2c(c1=O)SC(C)C2 (stereo not drawn) | -4.2%
66 | CN(C)CCn1c(NCc2ccc3c(c2)OCO3)nc2ccccc21.Cl | -59.5%
67 | O=C1CN(C(=O)c2ccc(Cl)c(S(=O)(=O)N3CCc4ccccc43)c2)c2ccccc2N1 | -21%
68 | COC(=O)c1ccc(CN2CCCC(CO)(Cc3ccc(F)cc3F)C2)cc1 (stereo not drawn) | -42.3%
69 | O=C(CN1CCCCCC1)NCCN1C(=O)S/C(=C\c2ccccc2Cl)C1=O | -9.34%
70 | O=C(NCCCCC(NC(=O)c1ccc([N+](=O)[O-])cc1)C(=O)O)c1ccc([N+](=O)[O-])cc1 (stereo not drawn) | -44.7%
71 | O=C(O)Cc1sc(NCCc2ccccc2)nc1-c1ccc(F)cc1 | 3.77%
72 | Cc1ccc(CNC(=O)[C@@H](NC(=O)Cc2ccccc2)C(C)C)cc1 | 6.89%

Row | SMILES | hERG current change (%, negative = inhibition) at 10uM
73 | CCCCN(C)CCC(=O)Nc1ccc2c(c1)CCC2.Cl | -7.46%
74 | O=C1CNC(=O)/C1=C/c1ccc(Br)cc1 | 16.7%
75 | CC[n+]1c(/C=C(\C)SC)sc2ccccc21.COS(=O)(=O)[O-] | 3.25%
76 | Cc1cccc(NC(=O)CSCC(=O)N2CCN(C(=O)c3ccco3)CC2)c1 | -30.5%
77 | Cc1nc(C)n(CCNC(=O)c2ccco2)n1 | 27%
78 | CCN(CC)c1ccc(NC(=O)c2ccc(=O)[nH]c2)cc1S(=O)(=O)Nc1ccc(OC)cc1 | -7.22%
79 | O=C(Cn1cnc2cc([N+](=O)[O-])ccc2c1=O)Nc1cccc2ccccc12 | -5.73%
80 | CN(C)CCNC(=O)c1cc2c(s1)-c1ccc(Cl)cc1SC2 | -81.1%
81 | Cn1c(OCc2cccnc2)nc2c1c(=O)n(Cc1ccc(Br)cc1)c(=O)n2C | -57.3%
82 | CCCOc1ccccc1C(=O)N1CCNC(=O)C1CC(=O)OC(C)C (stereo not drawn) | 0.716%
83 | O=C(Cc1c(F)cccc1Cl)NCCCn1ccnc1 | -24.6%
84 | CC1(C)CC(=O)C(C=NCC(N)=O)=C(O)C1 | -19.5%
85 | O=C(C[n+]1cccc2ccccc21)c1ccccc1.[Br-] | -1.84%
86 | Clc1ccc2c(NCc3ccccn3)ccnc2c1 | -39.7%
87 | O=C(NCc1cccnc1)NC(=O)c1ccc(Cl)cc1 | 3.09%
88 | C=C1C(=O)[C@@]23[C@H](O)C[C@@H]4C(C)(C)CC[C@H](O)[C@@]4(C)[C@@H]2CC[C@@H]1[C@H]3O | -9.9%
89 | COc1cccc(NC(=O)CN(C)C(=O)Cc2c(C)nc3ccccc3c2C)c1 | -62.8%
90 | COc1ccc(C[C@@H]2CN3C(=NC[C@@H]3Cc3ccc(O)cc3)N2C[C@H](C)NC(=O)CCC2CCCCC2)cc1 | -80.6%
91 | COC(=O)[C@@]12CCCN1[C@H](c1ccc(-c3ccc(OC)cc3)c(OC)c1)[C@@H]1C(=O)N(C)C(=O)[C@@H]12.O=C(O)C(F)(F)F | -9.37%
92 | CN(C)S(=O)(=O)c1ccc(N2CCCC2)c(C(=O)Nc2ccc(N3CCOCC3)cc2)c1 | -7.91%
93 | COc1ccc(NC(=O)CCN2CCN(C/C=C/c3ccccc3)CC2)cc1 | -77.3%
